Hits are enriched below; roughly 19% of the tested compounds scored in any of these assays.
Shiga toxin inh = blocks Shiga toxin action in Vero cells. inhibition, % at 38.7 µM. hit rate 9.2% among 290,000. Vero cells, Shiga toxin protein synthesis inhibition reporter; in the data active = inhibition mostly above about 28%, no sharp cut-off; inactive = mostly below about 43%; note: 0% is about no effect
Cycloheximide cs = counter-screen hit for Shiga toxin inhibitors, cycloheximide; max response, %; hit rate 12% among 300,000; AID 2314; cell reporter, cycloheximide protein synthesis inhibition counterscreen; in the data active = max response mostly above about 13%, no sharp cut-off; inactive = mostly below about 14%; note: read at 38.3 µM for the half of the compounds with a filed dose; 0% is about no effect
Pf growth 96h = inhibits malaria parasite growth, 96 h. P. falciparum luciferase reporter growth, 96 h. Potency, µM (top dose mostly 28.7 µM), for the others: top-dose activity change, negative = inhibition, actives largely listed as inhibitors. hit rate 6.9% among 320,000; note: potency is the fitted concentration of half-maximal effect; % is set by controls: 0 for no effect and ±100 for the full control effect
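Erythrocytes infected with luciferase-expressing P. falciparum were dispensed at 2% hematocrit and 0.05% parasitemia (final), then incubated with compounds 96 hours at 37 C in 5% CO2. Luminescence after detection reagent addition reported growth.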
AMA1-RON2 inh = inhibitors of Plasmodium falciparum AMA1-RON2 interaction; AlphaScreen AMA1-biotinylated RON2 peptide binding; Potency, µM (highest dose often 58.2 µM), without a hit: top-dose activity change, negative = inhibition, most hits filed as inhibitors; hit rate 0.2% among 360,000; AID 720542;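 note: potency is the fitted concentration of half-maximal effect; 0% = vehicle wells and -100% = peptide control; nearly all actives have a fitted effect of over 45% in size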
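AMA1 (3D7) with his tag at 25 nM final met compounds first, then biotinylated RON2 peptide at 25 nM; detection used donor plus acceptor beads, 10 µg/mL apiece, read by AlphaScreen after 30 min at room temperature.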
Pf growth 48h = inhibits P. falciparum growth in the first generation, 48 h; P. falciparum luciferase growth in erythrocytes, 48 h; hit rate 5.9% among 310,000; Potency, µM (doses to about 28.7 µM), for inactives: top-dose activity change, negative = inhibition, most hits filed as inhibitors; note: potency is the fitted concentration of half-maximal effect; % is set by controls: 0 for no effect and ±100 for the full control effect
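Here the parasites carry a stable luciferase gene and grow inside erythrocytes in Albumax-based RPMI medium with compound for one erythrocytic cycle. Activity is scored as loss of luminescent signal.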
SARS PLP yeast = inhibitors of SARS-CoV papain-like protease in yeast. S. cerevisiae expressing SARS-CoV PLpro, growth rescue. Potency, µM (highest dose often 32.9 µM), without a hit: at the highest dose activity, positive = growth rescue, actives largely listed as activators. hit rate 0.19% among 330,000. AID 485353; calls by dose curve; note: potency is the fitted concentration of half-maximal effect; 0% is about no effect; nearly all actives have a fitted effect of over 55% in size
Starred values were filed as active, the others as inactive; u = inconclusive; x = not tested or not shown; [ ] = another dose, or the depositor's remark. Unless noted, calls come from the whole dose curve; as a rule, active = well fitted curve in the direction sought with a large enough effect; inconclusive = small, poorly fitted or top-dose-only effect, or another doubt; inactive = no such curve, though single readings can be large; an effect the other way counts as inactive or inconclusive.

SMILES	Shiga toxin inh	Cycloheximide cs	Pf growth 96h	AMA1-RON2 inh	Pf growth 48h	SARS PLP yeast
COc1ccc(CCNC(=S)Nc2ccc(OC)cc2)cc1	11	5	-21%	2%	-19%	24%
COc1ccc(C(C)(NC(C)=O)c2nc(-c3cc(F)cc(F)c3)cs2)cc1 (stereo not drawn)	x	x	x	-7%	x	x
COc1ccccc1/C=C1\SC(=O)N(CC(=O)NCCCn2ccnc2)C1=O	-3	-1	u	1%	12µM*	x
Cc1ccc(S(=O)(=O)N(C)/N=C/c2ccc(C(=O)O)cc2)cc1	21	5	u	-3%	-7%	0%
Cc1ccc2nc(Cl)c(CNCc3ccccc3)cc2c1	42	8	u	-11%	u	1%
COc1ccc(-c2nnc(SC)o2)c(OC)c1	72*	21*	0%	-15%	100%	1%
O=C(Nc1ccc(N2CCCC2)cc1)c1ccc(Br)o1	71*	58*	u	-10%	u	1%
O=C(NC(=S)N1CCOCC1)c1cn(-c2ccccc2)nc1-c1ccc(F)cc1	x	x	12µM*	73%[11.6 µM]	u	-5%
Cc1c(C)c(C)c2[nH]c(-c3ccc4c(c3)OCO4)nc2c1C	68*	27*	2.1µM*	0%	2.3µM*	-6%
CC(C)(C)c1ccc(-c2nc(C=O)c3ccccn23)cc1	56	39*	70%	36%	72%	-7%
CC1(C)CC(CC(=O)Nc2ccccc2[N+](=O)[O-])C(=O)O1 (stereo not drawn)	-7	-5	u	-6%	27%	8%
CC1=C(C(=O)N2CCOCC2)CC(CC(=O)NCCc2ccccn2)C(=O)N1Cc1ccccc1 (stereo not drawn)	x	x	x	5%	x	x
CC[C@@]1(C(=O)OC)N[C@H](CN(C)C(=O)c2ccc(F)cc2)[C@@H]2C(=O)N(Cc3ccccc3)C(=O)[C@@H]21	x	x	x	8%	x	-3%
COc1cc(Cn2nnc3ccccc32)cc(Br)c1O	14	1	u	-13%	u	10%
COC(=O)c1[nH]c2ccccc2c1NC(=O)CN1CCC(C(N)=O)(N2CCCCC2)CC1	-14	2	x	9%	13µM*	6%
Cc1ccc(NC(=S)N(CCCN(C)C)Cc2cc3cc4c(cc3[nH]c2=O)OCO4)cc1	-16	1	19%	-7%	u	0%
O=C(NCC(c1ccco1)N1CCCC1)c1cn(Cc2ccccc2)nc1-c1ccccc1 (stereo not drawn)	x	x	9.3µM*	-1%	u	3%
O=C(Nc1ccc(F)cc1)Nc1ccccc1C(=O)NCCN1CCNC1=O	-1	-3	30%	-6%	30%	-2%
O=C1CN(C(=O)c2ccc(Br)o2)C(c2ccccc2)c2cc(F)ccc2N1 (stereo not drawn)	-12	-6	12µM*	-6%	x	0%
CC1CCCCN1S(=O)(=O)c1ccc(NC(=O)c2cccc(-n3cnnn3)c2)cc1 (stereo not drawn)	28	10	u	-5%	9.3µM*	-6%
CCOC(=O)c1c(C)nc2c(c1-c1cc(OC)c(OC)c(OC)c1)C(=O)c1ccccc1-2	-5	-5	x	-6%	8%	4%
CCN1CCN(CC(=O)Nc2cc(C)c(C)cc2[N+](=O)[O-])CC1	-10	2	63%	-7%	44%	-2%
O=C(c1ccc2c(c1)OCO2)N1CCN(c2ccccc2F)CC1	29	22*	x	u	20%	2%
O=C(c1ccoc1)N1CCC2(CC1)Oc1ccc(Cl)cc1C(=O)C21CC(c2ccccc2)=NO1 (stereo not drawn)	-5	6	u	-10%	15µM*	1%
C#CCOCCOCCOCCNc1nc(N2CCN(C(=O)[C@H]([C@@H](C)CC)n3cc([C@@H](N)CC(C)C)nn3)CC2)nc(N2CCN(C(=O)[C@H](Cc3cc4ccccc4[nH]3)n3cc([C@@H](N)CC(C)C)nn3)CC2)n1	14	-1	3.3µM*	x	10µM*	1%
SMILES	Shiga toxin inh	Cycloheximide cs	Pf growth 96h	AMA1-RON2 inh	Pf growth 48h	SARS PLP yeast
Cc1cccn2c(=O)c3c(nc12)N1CCCCCC1C1(C3)C(=O)N(C)C(=O)N(C)C1=O (stereo not drawn)	4	-2	2.6µM*	-7%	u	1%
Fc1ccc(NC(=S)Nc2ccccc2OC(F)F)cc1Cl	-10	-1	u	74%	u	-38%
Cc1cc(NC(=O)c2ccccc2)n(-c2nc3ccccc3[nH]2)n1	-3	16	u	73%	-24%	1%
O=C(CCNC(=O)c1ccco1)NCCN1C(=O)S/C(=C\c2ccc(F)cc2)C1=O	x	x	-2%	-6%	60%	9%
CN(C)c1ccc(C(=O)Nc2ccc(CN3CCS(=O)(=O)CC3)cc2)cc1	52	36*	-3%	28%	7%	1%
Cc1ccc2[nH]c(=O)c(CN(CCCN(C)C)C(=O)Nc3ccc(Cl)cc3)cc2c1	-4	-3	x	2%	-16%	-3%
COC(=O)c1c(NC(=O)CN2CCN(C(=O)c3ccco3)CC2)c2c(C)cccc2n1C	-3	12	x	2%	u	-8%
COC(C(=O)NNC(=O)CCc1ccccc1)c1ccccc1 (stereo not drawn)	-22	-3	-39%	50%	-30%	0%
Cc1nc2c(c(=O)n1CCC1=CCCCC1)c1nc3ccccc3nc1n2/N=C/c1ccco1	54	9	9.3µM*	-20%	10µM*	-14%
Cn1c(C(=O)NC2CCCCC2)cc2c(=O)n3ccccc3nc21	21	23*	7%	-3%	35%	-8%
Cc1ccc(OCC(=O)NNC(=O)c2cc3ccccc3o2)cc1C	17	-4	12µM*	-12%	29%	5%
COc1cc(-c2nc(-c3ccc(NC(=O)c4ccc5c(c4)OCO5)cc3)no2)cc(OC)c1OC	68*	40*	x	-14%	51%	-1%
COc1ccc(Cl)cc1S(=O)(=O)NC(C)c1cnn(-c2ccccn2)c1C (stereo not drawn)	x	x	x	5%	x	x
COc1cccc(C(=O)c2c(-c3ccccc3)ncc3cc(OC)c(OC)cc23)c1	x	x	x	-15%	x	-25%
COc1ccc(OC)cc1	x	x	x	8%	x	4%
CCCNC(=O)Nc1ccc2c(c1)N(C)C(=O)c1ccccc1S2	15	-3	x	-6%	-11%	0%
CN1OC[C@@H]2CN[C@H](c3cccc(-c4ccc(C#N)cc4)c3)C[C@@H]21	x	x	x	7%	x	x
Cc1nnc(SCc2nc3ccccc3[nH]2)s1	17	-2	163%	7%	24%	0%
COc1cccc(CNC(=O)CSc2nc3ccc(C)cc3[nH]2)c1	33	17*	1%	9%	-10%	-1%
S=c1c2c(nc3nc[nH]n13)CCC2	-5	-1	1.7µM*	100%	2.1µM*	-7%
